Efa HMGR inh – blocks class II HMG-CoA reductase of Enterococcus faecalis | purified E. faecalis HMGR, NADPH absorbance 340 nm kinetic | inhibition, % at 10 µM | hit rate 0.41% among 190,000 | AID 1066;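 active means inhibition above a set limit, the median over all tested compounds plus 3 SD, cut at about 9.5% in these data; inconclusive means no clear call, values can overlap the other calls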;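 further: enzyme runs in reverse so mevalonate oxidation gives rising NADPH absorbance; 0% = complete reaction with DMSO and 100% = background rate lacking mevalonate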
ROMK mod – modulators of human ROMK potassium channel | Tet-inducible ROMK, thallium flux fluorescence; actives lie on both sides | B-score at 10 µM | hit rate 2% among 130,000 | AID 1918;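 active means signal ratio slope over the read window, or its plate-corrected B-score, at least 3 SD from the plate mean, either direction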;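 further: B-score of the F/F0 ratio slope over 7 to 12 s after thallium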
Target sequence (P48048 whole entry, looked up): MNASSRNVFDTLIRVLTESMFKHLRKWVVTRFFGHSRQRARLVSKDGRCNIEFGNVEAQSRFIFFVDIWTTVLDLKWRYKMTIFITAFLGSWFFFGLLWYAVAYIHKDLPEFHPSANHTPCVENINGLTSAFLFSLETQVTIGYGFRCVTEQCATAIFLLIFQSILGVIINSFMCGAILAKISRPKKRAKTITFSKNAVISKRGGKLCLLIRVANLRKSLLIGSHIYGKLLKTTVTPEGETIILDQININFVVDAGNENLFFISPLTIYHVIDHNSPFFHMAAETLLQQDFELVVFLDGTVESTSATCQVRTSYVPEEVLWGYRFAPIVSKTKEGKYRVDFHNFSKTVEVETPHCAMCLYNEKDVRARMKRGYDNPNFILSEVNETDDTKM
HSV replic up – HSV replication enhancement | HSV replication augmentation in cells, fold increase | maximum fold increase | hit rate 0.005% among 220,000 | AID 1956; in the data active means maximum fold increase above about 1.5; inconclusive means no clear call, values can overlap the other calls; tested in PC3 cells
Calpain2 inh – calpain II (pig) inhibition | inhibition, % at 16 µM | purified calpain II, fluorogenic peptide substrate, 30 min | hit rate 0.37% among 220,000;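 active means inhibition above about 50%, limit read from the data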
Arbovirus anti – antivirals against arbovirus infection; hit rate 0.37% among 200,000; AID 1251; arbovirus infection cell-based antiviral screen; inhibition, % at 10 µM; in the data active means inhibition above about 30%
ROMK retest – retested hit modulating human ROMK potassium channel; shares compounds with ROMK mod; ROMK thallium flux, fluorescence ratio; stronger effect = lower value; normalized thallium flux (F/F0 slope) at 10 µM; hit rate 54% among 3,000;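 active means Flux at 10 µM at least 3 SD below or above vehicle control mean in one or both replicates; inconclusive means no clear call, values can overlap the other calls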
* marks the source's active call; other numbers are inactive results. The list is not random: actives were taken first. Their share in the collection is about 2.1%.

How did Cc1nnc(Sc2cc(NCCO)c([N+](=O)[O-])c3nonc23)s1 do in these assays?
Efa HMGR inh: -3.4; ROMK mod: -7.2*; HSV replic up: inactive; Calpain2 inh: 82.3*; Arbovirus anti: -38.7; ROMK retest: 0.0569*

Results for Cc1ccc(C(=O)NNC(=S)Nc2cccc(Cl)c2Cl)cc1[N+](=O)[O-] ?
Efa HMGR inh: -0.2; ROMK mod: 4.31*; HSV replic up: inactive; Calpain2 inh: -45.3; Arbovirus anti: 5.1; ROMK retest: 0.0906

What do the screens show for `CCOC(=O)N1CCN(S(=O)(=O)c2cc([N+](=O)[O-])c(C)cc2C)CC1`?
Efa HMGR inh: -0.8; HSV replic up: inactive; Calpain2 inh: -32.8; Arbovirus anti: 5.8

Results for C=CCN(CC(=O)O)S(=O)(=O)c1ccccc1C(F)(F)F ?
Efa HMGR inh: -10.7; ROMK mod: -0.633; HSV replic up: inactive; Calpain2 inh: -17.9; Arbovirus anti: 9.7

What do the screens show for `Cc1ccc(C)c(-c2csc(N)c2C(=O)OC(C)C)c1`?
Efa HMGR inh: 0.8; ROMK mod: 2.7*; HSV replic up: inactive; Calpain2 inh: 20.9; Arbovirus anti: -8.4; ROMK retest: 0.0781

How did Cc1cc(C(=O)NN)c(Cl)cc1Cl do in these assays?
ROMK mod: -0.515; HSV replic up: inactive; Calpain2 inh: -7.6

Results for CC1(C)CNC(=O)c2sc(NC(=O)c3ccccc3Cl)nc2C1 ?
Efa HMGR inh: -7.2; ROMK mod: -0.318; HSV replic up: inactive; Calpain2 inh: -2.3; Arbovirus anti: -6.9; ROMK retest: 0.0757

How did COc1ccccc1-c1cc(C(F)(F)F)nc(S(=O)(=O)CCCC(=O)NC(C)C)n1 do in these assays?
Efa HMGR inh: 1.8; ROMK mod: -1.18; HSV replic up: inactive; Calpain2 inh: -246.9; Arbovirus anti: -34.3

Results for COCCCNC(=O)c1cccn2c(=O)c3cc4ccccc4cc3nc12 ?
Efa HMGR inh: -3.5; HSV replic up: inactive; Calpain2 inh: -98.9; Arbovirus anti: -23.1; ROMK retest: 0.0539*

What do the screens show for `COc1cccc(N2CCN(c3ncnc4c3[nH]c3ccccc34)CC2C)c1` (configuration not stated)?
Efa HMGR inh: 3.5; ROMK mod: -2.76; HSV replic up: inactive; Calpain2 inh: 12.9; Arbovirus anti: -43.2; ROMK retest: 0.059*

How did COc1ccccc1N(Cc1ccccc1)S(=O)(=O)c1cccc(C(=O)Nc2ccc(C(C)=O)cc2)c1 do in these assays?
Efa HMGR inh: -1.0; ROMK mod: 1.06; HSV replic up: inactive; Calpain2 inh: 7.2; Arbovirus anti: -5.2

How did Oc1c(Br)cc(Br)cc1C=NCc1ccc(F)cc1 do in these assays?
Efa HMGR inh: -7.9; ROMK mod: 3.27*; HSV replic up: inactive; Calpain2 inh: 27.9; Arbovirus anti: 2.0; ROMK retest: 0.122*

What do the screens show for `COc1cc(C(=O)Nc2ccc(S(=O)(=O)Nc3nccc(C)n3)cc2)c([N+](=O)[O-])cc1OC`?
HSV replic up: inactive; Calpain2 inh: 3.5

How did OCCCc1nc2ccccc2n1CCOc1ccccc1 do in these assays?
Efa HMGR inh: 0.0; ROMK mod: -2.89*; HSV replic up: inactive; Calpain2 inh: -24.4; Arbovirus anti: 5.2; ROMK retest: 0.0672*

What do the screens show for `CC(C)c1ccc(/C=N/NC(=O)CC(=O)NC2CCCCC2)cc1`?
Efa HMGR inh: -6.8; ROMK mod: -9.21*; HSV replic up: inactive; Calpain2 inh: 33.8; Arbovirus anti: -3.6; ROMK retest: 0.0722

How did O=C(Nc1ccc(F)cc1)c1nn(-c2ccccc2)c(=O)cc1Cl do in these assays?
Efa HMGR inh: -2.6; ROMK mod: -3.3*; HSV replic up: inactive; Calpain2 inh: 6.8; Arbovirus anti: -31.2; ROMK retest: 0.0657*

How did O=C(C1CC(Cl)CN1S(=O)(=O)c1ccc(Cl)cc1)N1CCOCC1 (configuration not stated) do in these assays?
Efa HMGR inh: 0.2; ROMK mod: -2.03*; HSV replic up: inactive; Calpain2 inh: 14.9; Arbovirus anti: 5.5; ROMK retest: 0.0869

How did CCOc1cc(NC(=S)NCCCN2CCOCC2)c(OCC)cc1NC(=O)C1CCCCC1 do in these assays?
Efa HMGR inh: 3.3; ROMK mod: -0.127; HSV replic up: inactive; Calpain2 inh: 6.6; Arbovirus anti: 3.2

How did Cc1nc(C(=O)O)nn1-c1cc(Cl)ccc1Cl do in these assays?
Efa HMGR inh: -2.4; ROMK mod: 0.985; HSV replic up: inactive; Calpain2 inh: -16.4; Arbovirus anti: -0.7

Results for CC(CCc1ccccc1)NC(=O)/C=C/c1ccc(F)cc1 (configuration not stated) ?
Efa HMGR inh: -2.0; ROMK mod: 2.1*; HSV replic up: inactive; Calpain2 inh: 46.7; Arbovirus anti: 11.7; ROMK retest: 0.0751

Results for Cc1ccc(NC(=O)CC2SCCNC2=O)cc1Cl (configuration not stated) ?
Efa HMGR inh: -5.4; ROMK mod: 0.881; HSV replic up: inactive; Calpain2 inh: -15.5; Arbovirus anti: 4.8

Results for Cc1ccc(NC(=S)N(CCC(C)C)C(C)c2ccncc2)c(Cl)c1 (configuration not stated) ?
HSV replic up: inactive; Calpain2 inh: 25.5

What do the screens show for `COc1nccnc1NS(=O)(=O)c1ccc(N=Cc2c(C)[nH]n(-c3ccc(C)c(C)c3)c2=O)cc1`?
Efa HMGR inh: -4.2; ROMK mod: 2.35*; Calpain2 inh: -23.0; Arbovirus anti: -5.2; ROMK retest: 0.0863

How did CCCCCC(=O)Nc1ccccc1N1CCOCC1 do in these assays?
Efa HMGR inh: -2.2; ROMK mod: -0.2; HSV replic up: inactive; Calpain2 inh: 4.2; Arbovirus anti: -0.1

Results for Cc1nsc(Nc2ccc([N+](=O)[O-])cc2)c1C#N ?
Efa HMGR inh: -7.1; ROMK mod: -1.7; HSV replic up: inactive; Calpain2 inh: -5.5; Arbovirus anti: -5.9

How did Cc1ccn2c(-c3csc(NCc4ccccc4)n3)c(C)nc2c1 do in these assays?
Efa HMGR inh: -1.7; ROMK mod: -4.68*; HSV replic up: inactive; Calpain2 inh: -0.8; Arbovirus anti: -9.2; ROMK retest: 0.06*

Results for COC1=C/C(=C/c2c(N)n3cc(C)sc3nc2=O)C=CC1=O ?
Efa HMGR inh: -1.0; ROMK mod: -2.75; HSV replic up: inactive; Calpain2 inh: 6.5; Arbovirus anti: 9.0

Results for O=C(CN1CCCC1)Nc1ccccc1Sc1ccc(Cl)cc1 ?
Efa HMGR inh: -3.2; ROMK mod: -0.835; HSV replic up: inactive; Calpain2 inh: 5.5; Arbovirus anti: -13.5

What do the screens show for `O=C1c2cccnc2C(=O)N1CNc1ccc(Cl)cc1`?
Efa HMGR inh: 3.4; ROMK mod: 0.0528; HSV replic up: inactive; Calpain2 inh: -0.4; Arbovirus anti: -8.7

How did Cc1cc(C)c(OCC(=O)NCC2CCCO2)c(C)c1 (configuration not stated) do in these assays?
Efa HMGR inh: -1.8; ROMK mod: 0.661; HSV replic up: inactive; Calpain2 inh: 3.6; Arbovirus anti: 5.9

What do the screens show for `CCOC(=O)C1(CC2CCCCO2)CCN(S(=O)(=O)c2c(C)nn(C)c2C)CC1` (configuration not stated)?
Efa HMGR inh: -2.8; ROMK mod: 1.97; HSV replic up: inactive; Calpain2 inh: -17.1; Arbovirus anti: -3.8

How did CCCCC(=O)Nc1ccc(C(=O)Nc2ccc(OC)cc2[N+](=O)[O-])cc1 do in these assays?
Efa HMGR inh: 1.9; HSV replic up: inactive; Calpain2 inh: 3.3; Arbovirus anti: -3.4; ROMK retest: 0.0348*

What do the screens show for `CCOC(=O)C1(CCc2ccccc2)CCN(Cc2ccc(OC)cc2)CC1`?
Efa HMGR inh: -6.2; ROMK mod: -0.0367; HSV replic up: inactive; Calpain2 inh: 30.7; Arbovirus anti: 6.0

Screens deposited in PubChem BioAssay by several laboratories.
